# KCNQ2 pot = KCNQ2 (rat) channel potentiation; O88943; AID 2239; CHO-K1 KCNQ2, FluxOR thallium flux fluorescence; hits give high values; actives 0.54% (n = 310,000); B-score at 10 µM;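 active = fluorescence ratio B-score at least 3 SD of library B-scores, with initial fluorescence B-score within 3 of them, cut at about 5.3 in these data; same plate scores as AID 2156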;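 note: B-score of peak minus minimum over baseline fluorescence ratio after K+ and Tl+ stimulus; positive B-score means potentiation of KCNQ2 with more thallium influx and brighter signal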
# KCNQ2 block = blocks the rat KCNQ2 potassium channel. actives 1.1% (n = 310,000). B-score at 10 µM. O88943. CHO-K1 KCNQ2, FluxOR thallium flux, 20 min; hits give low values;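 active = fluorescence ratio B-score at most minus 3 library SDs, with starting brightness B-score within 2 library SDs, cut at about -5.5 in these data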
# Kir21 conf inh = confirmation of mouse Kir2.1 potassium channel inhibitors; shares compounds with KCNQ2 pot; Kir2.1-expressing cells, FluxOR thallium flux fluorescence; hits give low values; Tl flux remaining, % of negative control (hits give low values), % at 10 µM; actives 41% (n = 2,300); AID 2032;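 active = Primary-screen hit whose thallium flux fell at least 3 control SD below untreated wells in both duplicates, with normal baseline fluorescence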;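 note: 0% = blank wells without stimulus and 100% = stimulated no-compound controls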
# HEK293 Tl flux = alters thallium flux in parental HEK293 cells, Kir2.1 counter-screen; FluxOR signal as % of negative control (100 = no effect), % at 10 µM; shares compounds with KCNQ2 pot; AID 2105; actives 19% (n = 2,300); FluxOR thallium flux fluorescence; 0% = unstimulated blank wells;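 active = dye signal at least 3 control SD above or below untreated wells in both duplicates, raw fluorescence within 3, either direction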;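 note: percent is based on the flux ratio of peak minus minimum fluorescence over baseline F0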
# CHO-K1 Tl ctr = alters thallium flux in parental CHO-K1 cells, KCNQ2 counter-screen; shares compounds with KCNQ2 pot; FluxOR thallium flux fluorescence; zero = vehicle mean+3SD, 100% = vehicle-minus-blank window; activity increase over 3SD of controls, % at 10 µM; actives 43% (n = 1,200); AID 2282;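 active = signal rise of at least 3 SD above the untreated control mean, in both duplicate wells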;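 note: counter screen of KCNQ2 potentiator hits so any rise reflects channel-independent effects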
# KCNQ1 sel pot = selectivity of KCNQ2 potentiators: effect on human KCNQ1; shares compounds with KCNQ2 pot; CHO KCNQ1 stable, FluxOR thallium flux fluorescence; beyond 3SD, as % of vehicle-control signal; activation over 3SD threshold, % at 10 µM; actives 28% (n = 1,200); AID 2283;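 active = fluorescence ratio rise of at least 3 SD of vehicle wells above their mean, in both replicate wells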;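 note: 0% = vehicle mean plus 3 SD and 100% = vehicle minus unstimulated blank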
# KCNQ2 pot conf = confirmation of rat KCNQ2 potassium channel potentiators; shares compounds with KCNQ2 pot; CHO-KCNQ2 cells, FluxOR thallium flux fluorescence; potentiation, less the hit threshold, % at 10 µM; actives 68% (n = 1,200); AID 2287;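 active = fluorescence ratio rising 3 SD or more over the vehicle control mean in both replicates, plus primary screen hit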;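 note: peak minus minimum thallium fluorescence divided by baseline after K/Tl stimulus; 0% = vehicle mean plus 3 SD and 100% = vehicle minus unstimulated blank difference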
# Kir2-1 sel = mouse Kir2.1 off-target activity of KCNQ2 potentiators; shares compounds with KCNQ2 pot; HEK293 Kir2.1, FluxOR thallium flux fluorescence; activity over 3SD threshold, % at 10 µM; actives 2% (n = 1,200); AID 2345;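 active = fluorescence ratio rise of at least 3 SD above the vehicle-control mean, seen in both replicates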;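 note: 0% = vehicle mean plus 3 SD and 100% = vehicle minus no-stimulus blank window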
# KCNQ2 W236L pot = rat KCNQ2 W236L mutant potentiation by KCNQ2 potentiators. shares compounds with KCNQ2 pot. CHO KCNQ2-W236L, automated patch clamp current. current increase over 3SD of negative controls (%), hits give high values, % at 25 µM. actives 10% (n = 940). AID 2558;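 active = current increase at least 3 SD of the untreated controls above them in both duplicate recordings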
# Target sequence (O88943 whole entry W236L, looked up): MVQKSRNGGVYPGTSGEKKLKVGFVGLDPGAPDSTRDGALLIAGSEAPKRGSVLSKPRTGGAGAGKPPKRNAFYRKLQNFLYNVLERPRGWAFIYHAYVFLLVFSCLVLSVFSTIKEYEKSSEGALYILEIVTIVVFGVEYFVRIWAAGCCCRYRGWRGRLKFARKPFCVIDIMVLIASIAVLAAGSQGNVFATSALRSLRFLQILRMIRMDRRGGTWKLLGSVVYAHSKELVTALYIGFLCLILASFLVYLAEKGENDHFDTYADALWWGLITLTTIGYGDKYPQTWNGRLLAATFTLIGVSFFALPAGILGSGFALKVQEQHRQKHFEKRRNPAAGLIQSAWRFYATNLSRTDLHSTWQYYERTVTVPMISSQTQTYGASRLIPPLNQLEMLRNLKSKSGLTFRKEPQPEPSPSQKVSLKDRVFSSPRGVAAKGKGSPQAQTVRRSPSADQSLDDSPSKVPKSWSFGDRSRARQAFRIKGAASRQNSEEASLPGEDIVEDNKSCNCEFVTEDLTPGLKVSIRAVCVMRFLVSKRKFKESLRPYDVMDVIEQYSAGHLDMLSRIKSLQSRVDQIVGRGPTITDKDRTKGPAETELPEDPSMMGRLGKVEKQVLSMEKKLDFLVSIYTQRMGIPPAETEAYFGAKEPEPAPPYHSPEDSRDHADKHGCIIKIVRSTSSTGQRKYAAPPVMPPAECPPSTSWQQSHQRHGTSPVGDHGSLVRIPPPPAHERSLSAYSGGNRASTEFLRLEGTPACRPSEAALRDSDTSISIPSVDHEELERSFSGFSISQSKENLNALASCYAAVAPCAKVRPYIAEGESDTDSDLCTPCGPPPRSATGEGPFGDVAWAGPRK
# The depositor's hits bear a star; i = inactive; · = not tested or not shown. Shown are actives, neighbours in structure and some others; about 1.6% of the full set was active somewhere.
SMILES,KCNQ2 pot,KCNQ2 block,Kir21 conf inh,HEK293 Tl flux,others
COc1ccc(CC(=O)NNS(=O)(=O)c2ccc(F)cc2)cc1,·,i,·,·,
N#Cc1c(-c2ccc(Cl)cc2)c2c([nH]c1=O)-c1ccccc1OC2,·,i,·,·,
Cc1sc2nc(CN3CCOCC3)[nH]c(=S)c2c1C,19.5*,i,i,412.5%*,CHO-K1 Tl ctr=-13.2;KCNQ1 sel pot=-7.5;KCNQ2 pot conf=101.2*;Kir2-1 sel=-9.4;KCNQ2 W236L pot=i
Cc1ccc(N2CCC(N3CCN(C4CCCCC4)C(CCO)C3)CC2)cc1 (stereo not drawn),·,i,·,·,
COc1ccc(NC(=O)CSCC(=O)Nc2ccccc2N2CCCC2)cc1,0.75,i,·,·,
COc1cc(/C=N/O)ccc1Oc1cnccn1,1.2,i,·,·,
CCSc1nc2c(sc3ccccc32)c(=O)n1C(C)C,6.03*,i,i,243.5%*,CHO-K1 Tl ctr=29.2*;KCNQ1 sel pot=1.2*;KCNQ2 pot conf=24.9*;Kir2-1 sel=-33.6;KCNQ2 W236L pot=i
O=C(O)CCC(=O)NCCc1cccc(Cl)c1,·,i,·,·,
Cc1ccc(C(C2=C(O)CC(C)(C)CC2=O)C2C(=O)CC(C)(C)CC2=O)o1 (stereo not drawn),8.67*,i,·,·,CHO-K1 Tl ctr=-16.7;KCNQ1 sel pot=53.9*;KCNQ2 pot conf=1.5*;Kir2-1 sel=-57.6;KCNQ2 W236L pot=45.6%*
CC1CCN(C(=O)Cn2nnc(-c3ccc([N+](=O)[O-])cc3)n2)CC1,4.45,i,·,·,
CC(C)[C@@H]1CC[C@@H](C)C[C@H]1OC(=O)C[n+]1cc(-c2ccc(Cl)cc2)n2c1CCCCC2,·,i,25.0%*,i,
Cc1cccc(C)c1N1CCN(C(=O)Cn2cncn2)CC1,·,i,·,·,
O=c1c2cc(Br)ccc2nc(-c2ccccc2)n1O,7.79*,i,i,425.5%*,CHO-K1 Tl ctr=-16.4;KCNQ1 sel pot=-15.5;KCNQ2 pot conf=49.5*;Kir2-1 sel=-8.8;KCNQ2 W236L pot=i
Cc1ccc(Oc2ncnc(N)c2[N+](=O)[O-])cc1C,1.65,i,·,·,
COc1ccc(CC(=O)Nc2ccccc2Oc2ccccc2)cc1,10.3*,i,i,i,CHO-K1 Tl ctr=-29.2;KCNQ1 sel pot=-5.7;KCNQ2 pot conf=17.2*;Kir2-1 sel=-56.9;KCNQ2 W236L pot=i
COc1cc(C(CC(=O)Nc2ccc(C)cn2)N2Cc3ccccc3C2=O)cc(OC)c1OC (stereo not drawn),·,i,·,·,
Cc1ccc(-c2nc3cnccn3c2Nc2ccc3c(c2)OCO3)cc1,·,i,·,·,
CCCCCCCCNC(C)C(O)c1ccc(SC(C)C)cc1 (stereo not drawn),6.84*,i,·,·,CHO-K1 Tl ctr=-55.8;KCNQ1 sel pot=-20.1;KCNQ2 pot conf=-46.2;Kir2-1 sel=-61.6
CN(Cc1cccc(C(F)(F)F)c1)C(=O)C1CCC(=O)N(CC2CCCCC2)C1 (stereo not drawn),·,i,·,·,
CCCCCCn1c(=O)[nH]c2c(c1=O)CCC2,0.1,i,·,·,
c1ccc(CNc2ncnc3ccccc23)cc1,1.06,i,·,·,
Cc1cc(C)nc(SCCCNCc2ccc(Br)cc2)n1,0.38,i,45.0%*,i,
O=C(N/C=C/c1ccco1)Nc1cccc(Cl)c1,13.5*,i,i,i,CHO-K1 Tl ctr=-11.4;KCNQ1 sel pot=-30.9;KCNQ2 pot conf=61.1*;Kir2-1 sel=-19.8;KCNQ2 W236L pot=i
CCN(c1ccccc1)S(=O)(=O)c1ccc(NC(=O)c2nc(S(C)(=O)=O)ncc2Cl)cc1,8.96*,i,i,74.5%*,CHO-K1 Tl ctr=-11.4;KCNQ1 sel pot=-59.1;KCNQ2 pot conf=-2.9;Kir2-1 sel=-53.9;KCNQ2 W236L pot=i
COc1ccc(C[C@H]2CN3C(=NC[C@@H]3Cc3ccccc3)N2C[C@H](C)NC(=O)CCC2CCCCC2)cc1,·,i,38.5%*,i,
O=C(CSc1nc2[nH]ncc2c(=O)[nH]1)Nc1cccc(Cl)c1,·,i,·,·,
COc1ccc(C(=O)NNC(=O)OC(C)(C)C)cc1,·,i,·,·,
CN(C)C(=O)COC(=O)c1ccccc1NC(=O)c1ccco1,0.38,i,·,·,
CC1CCC(N(CCCN)Cc2ccco2)CC1C (stereo not drawn),·,i,·,·,

# Screening data as filed in PubChem BioAssay.
